From PubChem BioAssay AID602156 (GNF / Scripps Winzeler lab, 2011)
The whole screen tested about 5,700 compounds, of which about 280 (4.9%) were called active. How the calls were made is not given here. A selection follows.

Assay: exo-erythrocytic parasite development inhibition – imaging, Malaria Box, P. yoelii, HepG2-A16-CD81EGFP, dose response (AID 602156)
Settings: P. yoelii liver stage in HepG2-A16-CD81EGFP

outcome, inactive:
CC(C)CC(NC(=O)C(=Cc1ccco1)NC(=O)c1ccccc1)C(=O)OCc1ccccc1 (stereo unspecified)
Clc1cccc(CSc2nc(Nc3ccc4c(c3)OCO4)c3ccccc3n2)c1
O=C(CSc1nc2ccccc2[nH]1)Nc1ccc2c(c1)OCO2
CC(C)(C)C1=NN(CC(=O)Nc2ccc3c(c2)OCO3)C(=O)c2cc3ccccc3n2C1
CC(C)CN1CCC(O)(c2ccc3oc(C(=O)Nc4ccc5c(c4)OCO5)cc3c2)CC1
O=C(Nc1ccc2c(c1)OCO2)c1cc2cc(C3(O)CCN(CCCc4ccccc4)CC3)ccc2o1
c1ccc2c(NC3CCCC3)nc(Nc3ccc4c(c3)OCO4)nc2c1
CCCc1ccc(OCCNC(=O)CCNC(=O)Nc2cccc(Cl)c2)cc1
CC(C)CNC(=O)c1ccc(OC2CCN(CC3CCCCC3)CC2)c(Cl)c1
CC(C)CN(CC(=O)Nc1cc(C(C)(C)C)nn1-c1ccccc1)C(=O)c1cc(Cl)cc(Cl)c1
O=C(Nc1ccc(-n2cnnn2)cc1)C1CCN(Cc2ccc(OC(F)F)cc2)CC1
CCC(C)OC(=O)C1=C(C)NC2=C(C(=O)CC(c3ccc(Cl)cc3)C2)C1c1ccccc1F (stereo unspecified)
N#Cc1cc(Oc2ccc(-c3cnc4ccccc4n3)cc2)nc2ccccc12
COc1ccc(C2C(C(=O)Nc3cccc(OC)c3)c3ccccc3C(=O)N2C2CCCCC2)cc1 (stereo unspecified)
CC[n+]1c(C=CC=C2N(C)c3ccccc3C2(C)C)n(-c2ccccc2)c2ccccc21
COc1ccc(NC(=O)NCc2cccn2Cc2ccc(F)cc2)cc1OC
Cn1nc(C(=O)N2CCCCCC2)c2c1CCC(NCC(C)(C)N1CCOCC1)C2 (stereo unspecified)
C=C(Cl)CSc1nnc(CCNC(=O)c2ccc(C)cc2)n1-c1ccc(F)cc1
CCc1nc2ccc(NC(=O)c3ccncc3)cc2c(=O)n1Cc1cccc(OC)c1
CCCc1nc2ccc(NC(=O)NCC)cc2c(=O)n1Cc1ccc(-c2ccccc2)cc1
COc1cc(OC)cc(C(=O)N(CCCC(C)Nc2cc(OC)cc3cccnc23)Cc2ccc(Cl)cc2)c1 (stereo unspecified)
COc1cc(C(=O)C=CNc2ccc(N(C)C)cc2)cc(OC)c1OC
CCC(Cc1cnc2nc(N)nc(N)c2n1)c1ccc(C(=O)N[C@@H](CCC(=O)O)C(=O)O)cc1 (stereo partly specified)
CCCCCCc1cc2cc(-c3nc4ccccc4[nH]3)c(=Nc3ccccc3C)oc2cc1O
CC(C)(C)c1nn(-c2ccc(Cl)cc2)c2[nH]c(=O)c(CNCc3ccccc3)cc12
c1ccc2c(NCCNc3c4ccccc4nc4ccccc34)c3ccccc3nc2c1
